Assay results published in PubChem BioAssay AID602393 (Broad Institute, 2012).
In all, about 350,000 compounds went through this assay and about 7,000 (2%) were called active. The sample holds actives, similar compounds and a random draw of the others, so the mix is not that of the screen. Rule as the data show it: active = activation above about 40%; inconclusive = no clear call, values can overlap the other calls; inactive = below that.

assay: Bmi1 luciferase reporter increase in mESCs, primary screen, esBAF inhibitor project, mouse ES cells, Bmi1 luciferase knock-in, single point (AID 602393); conditions: 24 h, at 12.5 µM, hits give high values, 100% = twice the neutral-well signal;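 also: 0% = median of the plate's neutral control wells and 100% = double that signal; a rise in the Bmi1 reporter signal indicates esBAF inhibition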

Row | Compound | reporter increase
1 | Cc1ccc(/C=N/NC(=O)Cn2nc(C)c(Br)c2C)o1 | -0.989% (inactive)
2 | CC(C)=C1SC(N2CCN(c3cccc(C)c3)CC2)=NC1=O | -1.1% (inactive)
3 | C[C@@H]1CN([C@@H](C)CO)C(=O)c2cc(NC(=O)Cc3ccccc3)ccc2O[C@@H](C)CCCCO[C@H]1CN(C)C(=O)Nc1cccc2ccccc12 | 1.67% (inactive)
4 | O=C(O)CC1=C(Nc2ccccc2)C(=O)N(c2ccccc2)C1c1ccc(Cl)cc1 (stereo not drawn) | 49.1% (active)
5 | C[C@H]1CCCCO[C@@H](CN(C)Cc2ccc(C(=O)O)cc2)[C@@H](C)CN([C@@H](C)CO)C(=O)c2cc(NS(C)(=O)=O)ccc2O1 | -4.29% (inactive)
6 | C[C@@H]1CN([C@H](C)CO)S(=O)(=O)c2ccc(-c3cccc(F)c3)cc2O[C@H]1CN(C)S(=O)(=O)c1ccc(F)cc1 | 10% (inactive)
7 | NS(=O)(=O)c1ccc(CCNC(=O)c2ccc(Cl)cc2[N+](=O)[O-])cc1 | 0.338% (inactive)
8 | CC(C)C#Cc1cnc2c(c1)C(=O)N([C@@H](C)CO)C[C@@H](C)[C@@H](CN(C)C(=O)c1cccc(F)c1)O2 | 4.18% (inactive)
9 | COCCNC(=O)[C@@H]1[C@@H](CO)[C@@H]2Cn3c(ccc(-c4ccccc4F)c3=O)[C@@H]2N1C(=O)C1CC1 | 2.48% (inactive)
10 | COc1ccc(C(=O)CCC(=O)Nc2cccnc2)c(OC)c1 | -1.7% (inactive)
11 | CN1c2ccc(-c3ccccc3F)cc2[C@H]2[C@H](CCN2C(=O)Nc2cc(F)ccc2F)[C@H]1CO | 7.83% (inactive)
12 | c1ccc(-c2ccc(OCCN3CCOCC3)cc2)cc1 | 50.5% (active)
13 | CCCNC(=O)[C@@H]1[C@@H](CO)[C@@H]2Cn3c(ccc(/C=C/c4ccccc4)c3=O)[C@H]1N2CCC | -5.3% (inactive)
14 | N/C(=N\OC(=O)/C=C/c1ccccc1)c1ccc(Br)cc1 | 23.9% (active)
15 | COc1ccc(C(=O)C2CCCN(C(=O)c3cc(C)on3)C2)cc1F (stereo not drawn) | -6.1% (inactive)
16 | COc1ccc(C(=O)COC(=O)C(O)c2ccccc2)c(OC)c1 (stereo not drawn) | 67.1% (active)
17 | CCc1cc2c(=O)c(-c3nc4ccccc4n3C)c(CCCC(=O)O)oc2cc1OC(=O)C(C)(C)C | 6.89% (inactive)
18 | C[C@@H]1CN([C@@H](C)CO)S(=O)(=O)c2ccc(C#C[C@@H](C)O)cc2O[C@@H]1CN(C)C(=O)Cc1ccccn1 | 1.02% (inactive)
19 | COc1ccc(/C=C/C(=O)c2c(O)cc(OC)cc2OC)cc1 | 46.9% (active)
20 | COc1ccc(NC(=O)N(C)C[C@H]2OCCCC[C@@H](C)Oc3ccc(NS(=O)(=O)c4ccc(F)cc4)cc3C(=O)N([C@@H](C)CO)C[C@@H]2C)cc1 | 1.41% (inactive)
21 | Oc1ccc(-n2nnnc2SCc2c(F)cccc2Cl)cc1 | -6.31% (inactive)

Row | Compound | reporter increase
22 | CC(=O)c1ccc2c(ccc3ccccc32)c1 | 43.2% (active)
23 | O=C(OCc1nnc(-c2ccccc2)o1)c1cc(=O)[nH]c2ccccc12 | -2.08% (inactive)
24 | Cc1ccccc1C(=O)NC(=S)NC1CC1 | 19.1% (inactive)
25 | C[C@@H]1CCCCO[C@H](CN(C)C(=O)NC2CCCCC2)[C@H](C)CN([C@@H](C)CO)C(=O)c2cc(NC(=O)Nc3ccc(F)cc3)ccc2O1 | 3.4% (inactive)
26 | C[C@H](CO)N1C[C@H](C)[C@@H](CN(C)CC2CC2)OCCCC[C@H](C)Oc2ccc(NC(=O)Nc3ccccc3)cc2C1=O | 2.38% (inactive)
27 | C[C@H]1CCCCO[C@@H](CN(C)Cc2ccc3c(c2)OCO3)[C@@H](C)CN([C@@H](C)CO)C(=O)c2cc(NS(=O)(=O)c3ccc(F)cc3)ccc2O1 | 3.56% (inactive)
28 | C[C@H](CO)N1C[C@H](C)[C@H](CN(C)Cc2ccc(C(F)(F)F)cc2)Oc2c(NC(=O)C3CCOCC3)cccc2C1=O | -0.743% (inactive)
29 | FC(F)(F)c1ccnc(Oc2ccc(C3=NCCS3)cc2)c1 | 45.6% (active)
30 | CCCn1c(C)cc(/C=C(\C#N)C(=O)OCC(=O)Nc2cc(OC)c(OC)c(OC)c2)c1C | 61.6% (active)
31 | CC(C)NC(=O)N[C@@H]1CC[C@H](CCn2cc(-c3ccccc3)nn2)O[C@H]1CO | 1.66% (inactive)
32 | O=C(C[C@@H]1C[C@@H]2c3cc(NS(=O)(=O)c4ccc(F)cc4)ccc3O[C@@H]2[C@@H](CO)O1)NCc1ccncc1 | -5.57% (inactive)
33 | CC(C)NC(=O)Nc1ccc2c(c1)C(=O)N(C)[C@@H]1CC[C@H](CC(=O)NCC3CCCCC3)O[C@@H]1CO2 | 7.05% (inactive)
34 | Cc1cccc(N=Nc2c(O)[nH]c3ccc(F)cc23)c1 | 72.6% (active)
35 | C[C@H]1CN([C@@H](C)CO)C(=O)c2cccc(NS(=O)(=O)c3ccc(F)cc3)c2O[C@@H]1CN(C)CC1CC1 | -4.49% (inactive)
36 | CN1CCN(C(=O)C[C@@H]2C[C@H]3c4cc(NC(=O)NC5CCCC5)ccc4O[C@H]3[C@H](CO)O2)CC1 | 0.154% (inactive)
37 | COc1ccc(S(=O)(=O)Nc2ccc3c(c2)CC(=O)N([C@H](C)CO)C[C@H](C)[C@@H](CN(C)C)O3)cc1 | -3.65% (inactive)
38 | Cc1cc(-n2nc(C)cc2C)n2ncc(-c3ccccc3)c2n1 | 28.6% (inactive)
39 | CCCOC1CCCN(C(=O)c2cc(COc3cncc(Cl)c3)on2)C1 (stereo not drawn) | 66.1% (active)
40 | Cc1ccc(OCc2cc(C(=O)N(C)CCn3ccnc3C)no2)cc1C | 11.8% (inactive)
41 | C[C@@H]1CN([C@H](C)CO)C(=O)c2cc(-c3ccncc3)cnc2O[C@@H]1CN(C)C(=O)Cc1cccnc1 | -2.67% (inactive)
42 | O=S(=O)(c1ccc(SCc2ccccc2)nc1)N1CCCCCC1 | 8.09% (inactive)

Row | Compound | reporter increase
43 | Cc1cccc(N2C(=O)SC(N(CC(=O)O)c3cccc(C)c3)C2=O)c1 (stereo not drawn) | 51.9% (active)
44 | CCC(=O)Nc1ccc2c(c1)OC[C@@H](C)N(Cc1ccccn1)C[C@H](C)[C@@H](OC)CN(C)C2=O | -3.64% (inactive)
45 | C[C@@H]1CN([C@@H](C)CO)S(=O)(=O)c2ccc(C#CC3CCCC3)cc2O[C@H]1CN(C)S(C)(=O)=O | 20.1% (inactive)
46 | CCOC(=O)c1cc(-c2sc(NC(=O)c3ccccc3)nc2C)n(Cc2ccccc2)n1 | 56% (active)
47 | Fc1ccc2cnc(-c3ccccc3)cc2c1 | 58.8% (active)
48 | CC(OC(=O)c1c(F)cccc1F)C(=O)NCCC1=CCCCC1 (stereo not drawn) | -1.99% (inactive)
49 | Cc1c(C(N)=O)sc2ncn(CCOc3ccccc3)c(=O)c12 | 16.1% (inactive)
50 | COc1ccccc1-c1cnc2c(c1)C(=O)N([C@H](C)CO)C[C@H](C)[C@H](CN(C)Cc1cccnc1)O2 | -8.49% (inactive)
51 | O=C(Nc1ccc2c(c1)CCC2)c1ccc(Br)s1 | 21.7% (inactive)
52 | COc1cccc(OC)c1C(=O)Nc1nnc(C(C)C)s1 | 4.44% (inactive)
53 | CO[C@@H]1CN(C)C(=O)c2cc(NS(=O)(=O)CC(F)(F)F)ccc2OC[C@H](C)N(Cc2ccccn2)C[C@@H]1C | 0.135% (inactive)
54 | O=C(C[C@@H]1C[C@@H]2c3cc(NC(=O)C4CCOCC4)ccc3O[C@@H]2[C@@H](CO)O1)NC1CCCCC1 | 5.22% (inactive)
55 | C[C@@H]1CCCCO[C@H](CN(C)C(=O)Cc2ccccc2)[C@H](C)CN([C@H](C)CO)C(=O)c2cc(NS(=O)(=O)c3cn(C)cn3)ccc2O1 | 5.86% (inactive)
56 | O=C(CN1CCCSc2ccccc21)N1CCN(S(=O)(=O)c2cccc(F)c2)CC1 | 2.16% (inactive)
57 | CO[C@H]1CN(C)C(=O)c2cc(NC(=O)c3cc(C)on3)ccc2OC[C@H](C)N(C(C)=O)C[C@H]1C | 0.72% (inactive)
58 | O=S(=O)(Nc1ncnc2sccc12)c1cccc(F)c1 | -8.41% (inactive)
59 | O=C(NCCCN1CCOCC1)c1cc(-c2ccccc2F)no1 | 19.6% (inactive)
60 | COc1ccc(NC(=O)Nc2ccc3c(c2)CC(=O)N([C@@H](C)CO)C[C@@H](C)[C@H](CN(C)C(=O)NC2CCCCC2)O3)cc1 | 3.44% (inactive)
61 | COCCNC(=O)C[C@H]1CC[C@H]2[C@H](COc3ccc(NC(=O)C4CCOCC4)cc3C(=O)N2C)O1 | 2.05% (inactive)
62 | C[C@@H]1CN([C@H](C)CO)C(=O)c2cc(NS(=O)(=O)c3ccc(Cl)cc3)ccc2O[C@@H]1CN(C)CC1CCCCC1 | 5.96% (inactive)
63 | C[C@H]1CN([C@@H](C)CO)C(=O)CCCn2cc(nn2)CO[C@H]1CN(C)C(=O)Nc1ccc(F)cc1 | -7.14% (inactive)

Row | Compound | reporter increase
64 | Cc1noc(C)c1S(=O)(=O)Nc1ccc2c(c1)C(=O)N([C@H](C)CO)C[C@@H](C)[C@@H](CN(C)Cc1ccccc1)OCCCC[C@@H](C)O2 | 3.09% (inactive)
65 | COc1ccc(NC(=O)N(C)C[C@@H]2Oc3ccc(NC(=O)Cn4cnnn4)cc3C(=O)N([C@H](C)CO)C[C@@H]2C)cc1 | 1.18% (inactive)
66 | C[C@H]1CN([C@@H](C)CO)C(=O)c2cc(N(C)C)ccc2O[C@@H]1CN(C)C(=O)Nc1ccc2c(c1)OCO2 | 0.253% (inactive)
67 | O=C1N=C(N2CCc3ccccc3C2)S/C1=C\c1ccc(O)cc1 | -1.11% (inactive)
68 | O=C(CSC1=NCCS1)Nc1nc(-c2ccccc2)cs1 | 5.05% (inactive)
69 | O=C(NCCC1=CCCCC1)c1ccc(-n2cncn2)cc1 | 42.2% (active)
70 | COc1ccc(C(=O)NC(=S)NNC(=O)CCc2ccccc2)cc1 | 50.7% (active)
71 | COc1ccc(-c2ccc3c(c2)[C@@H]2[C@@H](CCN2S(=O)(=O)c2ccccc2F)[C@H](CO)N3)cc1 | -0.198% (inactive)
72 | COc1ccccc1S(=O)(=O)Nc1ccc2c(c1)C(=O)N(C)C[C@H](OC)[C@H](C)CN[C@H](C)CO2 | -6.13% (inactive)
73 | C[C@H](CO)N1C[C@H](C)[C@@H](CN(C)Cc2ccncc2)Oc2ccc(NS(=O)(=O)c3ccc(Cl)cc3)cc2CC1=O | 4.09% (inactive)
74 | COc1ccc(S(=O)(=O)Nc2cccc3c2O[C@@H](CN(C)C(=O)NC(C)C)[C@H](C)CN([C@@H](C)CO)C3=O)cc1 | -7.18% (inactive)
75 | C[C@@H]1CCCCO[C@@H](CN(C)Cc2ccncc2)[C@H](C)CN([C@H](C)CO)C(=O)c2cc(N(C)C)ccc2O1 | -12.3% (inactive)
76 | O=C(C[C@@H]1C=C[C@@H](NS(=O)(=O)c2ccccc2)[C@@H](CO)O1)NCc1ccccc1F | -1.71% (inactive)
77 | O=C(C[C@H]1C=C[C@H](NS(=O)(=O)c2ccc(F)cc2)[C@H](CO)O1)NCc1ccncn1 | 0.952% (inactive)
78 | COC(=O)c1ccc(/C=C/c2c(-c3ccc(OC)cc3)sc3ccccc23)cc1 | 0.121% (inactive)
79 | Fc1ccc2nc(Nc3nc4c(s3)CCCC4)sc2c1 | 28.9% (inactive)
80 | Cc1ccsc1/C=C1\SC(N2CCOCC2)=NC1=O | 57.3% (active)
81 | COc1ccc(-n2cnc3cc(NCc4ccco4)ccc32)cc1 | 56.7% (active)
82 | CCOC(=O)C1(Cc2ccccc2C)CCCN(C(=O)CCc2c(C)noc2C)C1 (stereo not drawn) | 4.36% (inactive)
83 | COc1ccc(/C=N/Nc2nc3ccccc3o2)cc1OC | 45.9% (active)
